ELG1 genotoxic: induces genotoxicity in HEK293T cells with luciferase-tagged ELG1 | HEK293T ELG1-luciferase reporter, luminescence, 16 h | Potency, µM (top dose mostly 46 µM), inactives show at the highest dose activity change, positive = activation, usual class: activators | 330,000 compounds, 1.3% hits; further: % of control where 0% means no effect; nearly all actives have a fitted effect of over 60% in size
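HEK293T cells expressing luciferase-tagged ELG1 were treated with compound or DMSO for 16 hr at 37°C. Luciferase activity was then read after 30 min with ONE-Glo at room temperature; rising signal flags genetic stress.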
Rab9 promoter act: activates the Rab9 promoter; Huh7 Rab9 promoter-luciferase reporter, luminescence, 24 h; Potency, µM (doses to about 9.22 µM), without a hit: top-dose activation, negative = inhibition, usual class: activators; 320,000 compounds, 2.8% hits; AID 485297; further: % of control where 0% means no effect; nearly all actives have a fitted effect of over 60% in size
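Huh7 cells stably carrying Rab9 promoter–luciferase reporter, plated 1500 cells/well, compound added after 2 h and incubated 24 h at 37 °C; luciferase luminescence then read after 10 min with detection reagent.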
FLuc counter: counter-screen for miR-21 project: firefly luciferase inhibitors or activators. P08659. purified FLuc, Km substrates, luminescence inhibition. Potency, µM (titrated, usually from 57.5 µM), for inactives: at the top dose activity change, negative = inhibition, most hits filed as inhibitors. 360,000 compounds, 6.9% hits;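 further: plate controls were vehicle for no effect and reference inhibitor for full effect; nearly all actives have a fitted effect of over 55% in size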
Target sequence (P08659 whole entry, looked up): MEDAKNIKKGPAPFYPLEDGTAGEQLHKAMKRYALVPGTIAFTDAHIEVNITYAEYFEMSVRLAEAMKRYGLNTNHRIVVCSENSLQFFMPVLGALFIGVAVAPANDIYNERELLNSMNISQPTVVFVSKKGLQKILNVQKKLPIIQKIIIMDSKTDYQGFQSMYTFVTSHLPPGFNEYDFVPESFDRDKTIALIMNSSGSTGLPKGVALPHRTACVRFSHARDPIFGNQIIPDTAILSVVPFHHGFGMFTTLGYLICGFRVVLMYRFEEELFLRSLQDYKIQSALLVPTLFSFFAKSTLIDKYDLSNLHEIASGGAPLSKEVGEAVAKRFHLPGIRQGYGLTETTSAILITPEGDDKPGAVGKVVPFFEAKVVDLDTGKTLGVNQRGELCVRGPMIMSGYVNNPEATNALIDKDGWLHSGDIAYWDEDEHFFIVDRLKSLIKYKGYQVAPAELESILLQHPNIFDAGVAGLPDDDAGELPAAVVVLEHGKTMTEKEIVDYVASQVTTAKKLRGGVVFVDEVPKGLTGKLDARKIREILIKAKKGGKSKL
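Purified P. pyralis luciferase, 10 nM final, with Km-level 10 uM D-luciferin and 10 uM ATP in 50 mM Tris acetate pH 7.5, 10 mM Mg acetate, 0.01% Tween-20, 0.05% BSA; 6-point qHTS titration about 60 µM downward; luminescence read.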
ELG1 DNA repair: ELG1-dependent DNA repair inhibition. HEK293T ELG1-luciferase reporter, luminescence, 16 h; DNA damage induced by 5-fluorouridine. Potency, µM (series often up to 46.1 µM), for the others: at the top dose activity change, negative = inhibition, usual class: inhibitors. 330,000 compounds, 2.3% hits. AID 504467; further: on the % scale 0 is the no-effect control and ±100 the full control effect; nearly all actives have a fitted effect of over 55% in size
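Quantitative HTS, concentration-response format. 2,000 cells/well co-treated with 5-fluorouridine and compound, 16 hr in 5% CO2 at 37 °C; ONE-Glo luminescence read after 30 min.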
NPC1 prom act: NPC1 promoter activation. AID 485313. Potency, µM (top dose mostly 9.22 µM), for the others: at the top dose activation, actives largely listed as activators. Huh7 NPC1 promoter luciferase reporter, 24 h. 320,000 compounds, 2.4% hits; further: % of control where 0% means no effect; nearly all actives have a fitted effect of over 60% in size
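Compounds in DMSO were transferred onto Huh7 NPC1-luciferase reporter cells pre-incubated 2 h; after 24 h at 37 °C, Amplite reagent was dispensed and luminescence recorded 10 min later.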
SMN2 splice up: enhancers of SMN2 splice variant expression; HEK293 SMN2-luciferase splicing reporter, luminescence, 30-36 h; Potency, µM (highest dose often 46.1 µM), for the others: at the highest dose activity change, positive = activation, most hits filed as activators; 210,000 compounds, 2.8% hits; further: % of control where 0% means no effect; nearly all actives have a fitted effect of over 55% in size
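HEK293 cells carry an SMN2 minigene-luciferase reporter in which exon 7 inclusion puts luciferase in frame. Cells were seeded at 2000 cells/well, attached for 10-12 hours, then exposed to compounds for 30-36 hours at 37C before ONE-Glo luminescence.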
The depositor's hits bear a star; ? = inconclusive; / = no result shown; [ ] = dose if it differs, or a comment. A selection: hits, their analogues and other compounds. The true share with any hit is near 9.2%. The call rests on the fitted dose curve; in most records, active means well fitted curve in the direction sought with a large enough effect; inconclusive means small, poorly fitted or top-dose-only effect, or another doubt; inactive means no such curve, though single readings can be large; an effect the other way counts as inactive or inconclusive. Potency means the concentration at half of the fitted maximal effect.

SMILES	ELG1 genotoxic	Rab9 promoter act	FLuc counter	ELG1 DNA repair	NPC1 prom act	SMN2 splice up
COc1ccc(C)cc1NC(=O)CN(c1cc(C(F)(F)F)ccc1Cl)S(C)(=O)=O	/	/	-9%	/	/	-10%
CC(=O)Oc1ccc2cc(-c3nc4ccccc4n3C)c(=O)oc2c1	?	2.8µM*	?	?	?	?
C=CCn1c(COc2ccccc2)nnc1SCC(=O)N/N=C/c1ccc(C)cc1	3%	0%	12µM*	0%	-7%	18%
COc1cc(CNc2ccc(N3CCOCC3)cc2)cc(Br)c1OC	-5%	2%	-8%	?	-6%	-10%
CCOc1ccc(C(=O)NNC2CC(=O)N(Cc3ccc(Cl)cc3)C2=O)cc1OC (centres undefined)	4%	-8%	5%	7%	-3%	?
CC(=O)c1ccc(NC(=O)CCc2nnc3ccc(N4CCC5(CC4)OCCO5)nn23)cc1	?	22%	?	?	29%	/
Cn1c(=O)n(C)c2cc(NC(=O)c3ccccc3NS(C)(=O)=O)ccc21	14%	6%	27µM*	?	6%	/
Cc1csc(NC(=O)c2cc(C)on2)n1	?	2.2µM*	11µM*	?	2.2µM*	/
O=C(O)c1cc(-c2ccc(-c3ccc(F)cc3)o2)nc2ccccc12	?	0.89µM*	0.13µM*	?	2.5µM*	/
O=C(O)CN1C(=O)/C(=C/c2ccc(N3CCCCC3)o2)SC1=S	0%	10%	11µM*	-4%	0%	/
Cc1cc(C(F)(F)F)c(C#N)c(N2CCOCC2)n1	0%	-2%	1%	7%	-3%	-10%
CCOc1ccccc1N1CC(C(=O)Nc2cccc(S(=O)(=O)N3CCCCC3)c2)CC1=O (centres undefined)	-10%	-2%	7%	?	-7%	-45%
Cc1cccc(NC(=O)CN(C)S(=O)(=O)c2ccc3c(c2)c(=O)n(C)c(=O)n3C)c1C	/	/	-1%	/	/	-4%
COc1ccc(C(=O)COC(=O)CCN=C2NS(=O)(=O)c3ccccc32)c(OC)c1	5%	-4%	-1%	-1%	0%	/
COCCNc1nnc(SCC(=O)Nc2nnc(-c3ccccc3)o2)s1	12%	-5%	19µM*	20%	-1%	/
Cc1ccc(C2CC(=O)Oc3cc(C)c(Br)c(C)c32)cc1 (centres undefined)	1%	/	/	1%	/	/
CSc1ccccc1NC(=O)C1=COCCO1	8%	0%	1%	26%	2%	/
COC(=O)c1ccccc1NC(=O)c1oc2ccc3c(c2c1C)C(=O)CC(C)(C)O3	/	/	5.4µM*	/	/	/
BrCCOCCOc1ccc2ccccc2c1	?	?	15µM*	?	?	?
Cc1ccc2nc(-c3c[nH]c4ccccc34)c(Nc3ccccc3)n2c1	/	/	-11%	/	/	11µM*
Cc1ccc(CN2C(=O)CSC(C)C2=O)cc1 (centres undefined)	0%	-2%[1.84 µM]	1%	14%	0%	/
O=C(Nc1ccccc1Cl)c1csc(-c2cccnc2)n1	18%	2.8µM*	12µM*	?	2.8µM*	/
COc1ccc(-n2cnc3cc(NS(=O)(=O)c4ccccc4)ccc32)cc1	3%	0%	?	?	3%	28%
O=C(N/N=C/c1ccc(O)cc1)c1csc2ccccc12	1%	1%	15µM*	?	19%	4%
COc1cccc(C(=O)O/N=C(\N)c2ccc([N+](=O)[O-])cc2)c1	17%	29%	2.4µM*	?	8%	-1%
SMILES	ELG1 genotoxic	Rab9 promoter act	FLuc counter	ELG1 DNA repair	NPC1 prom act	SMN2 splice up
Cn1cccc1-c1nc2ccc([N+](=O)[O-])cc2[nH]1	?	2.2µM*	12µM*	?	2.8µM*	/
CC(=O)C1=C(S(=O)(=O)c2ccc(C)cc2)CS(=O)(=O)C1	-5%	-8%	?	-17%	-21%	-61%
Cc1ccc(-c2cc(C(=O)O)c3sc(N4CCCCC4)nc3n2)cc1	9%	1%	24µM*	?	-2%	-9%
COc1cc(/C=C/c2nc3ccccc3c(=O)[nH]2)cc(OC)c1OC	12%	0%[1.84 µM]	?	35%	-5%	/
CN(C)c1ccc(/C=N/NC(=O)c2ccccc2Cl)cc1	?	13%	17µM*	?	-1%	22µM*
O=C(NCc1ccc(Cl)cc1)c1cccc(S(=O)(=O)N2CCCC2)c1	-2%	-2%	2%	?	-5%	/
CCOc1[nH]n(-c2ccccc2)c(=O)c1C=NCC(=O)OC	2%	18%	-4%	-9%	-2%	5%
COc1cccc(C(=O)Nc2nc3c(s2)CCCC3)c1	/	/	1.9µM*	/	/	/
CCCNC(=O)c1c2c(nc3ccccc13)C(=O)N(C1CCCCC1)C2	/	/	-2%	/	/	/
CC(=O)Nc1ccc(NC(=O)CN(c2ccc([N+](=O)[O-])cc2)S(=O)(=O)c2ccccc2)cc1	3%	10%	-14%	4%	-5%	/
Cc1ccc2nc(Cl)c(/C=C/C(=O)c3ccco3)cc2c1	16%	3.5µM*	-23%	?	?	/
Cc1ccccc1C(=O)NNc1ccc(-c2csnn2)cc1	1%	-2%	-2%	?	0%	/
NNc1nnc2c3cc(F)ccc3n(CCc3ccccc3)c2n1	-7%	-1%	-4%	12µM*	0%	/
COc1ccccc1N1CCN(C(=O)c2sc3nc(-c4ccc(F)cc4)cn3c2C)CC1	-46%	-19%	2%	18µM*	-5%	-78%
O=C(O)c1ccc(NC(=O)C2C3CCC(O3)C2C(=O)O)cc1 (centres undefined)	?	-11%	0%	?	1%	/
Cn1c(=O)c2c(nc(N/N=C/c3ccc(OC(=O)c4ccco4)cc3)n2Cc2ccccc2)n(C)c1=O	-1%	-12%	0%	21µM*	-9%	-30%
CC(=O)Nc1cccc(Oc2ccc(-c3noc(C)n3)cc2)c1	9.2µM*	1.6µM*	12µM*	?	3.2µM*	10µM*
COc1ccc(N2C(=NC(=O)CC3CCCCC3)SC3CS(=O)(=O)CC32)cc1 (centres undefined)	1%	-1%	1%	9%	-1%	/
O=c1[nH]c(SCc2ccccc2)nc2ccsc12	16%	8%	17µM*	?	6%	?
CC(C)C(C(=O)NC1CCCC1)N(CC1CCCO1)C(=O)CNS(=O)(=O)c1ccc(F)cc1 (centres undefined)	3%	0%	2%	8%	1%	/
Cc1ccc(OCCCC(=O)Nc2ccc(Cl)c(S(=O)(=O)N3CCOCC3)c2)cc1	-7%	-17%	-5%	23µM*	-14%	/
NC(=O)[C@@H]1CCCN1C(=O)c1ccc2oc(CCc3ccccc3)nc2c1	?	?	-19%	?	?	/

Assay outcomes from PubChem BioAssay.
